From the supplement of paper PMC8728848
The full list was thinned out, with the strongest signals kept by preference.

How the values were obtained:
Assay in all cases: glycan array binding signal (z-score within array); higher = stronger binding
Conditions in all cases: glycan notation: IUPAC condensed, linker removed
[1] = target: GlcNAc(b1-3)Gal(b1-4)GlcNAc(b1-3)Gal(b1-4)GlcNAc(b1-3)Gal(b1-4)GlcNAc(b1-2)Man(a1-3)[GlcNAc(b1-3)Gal(b1-4)GlcNAc(b1-3)Gal(b1-4)GlcNAc(b1-3)Gal(b1-4)GlcNAc(b1-2)Man(a1-6)]Man(b1-4)GlcNAc(b1-4)[Fuc(a1-6)]GlcNAc
How it was run: (§1)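 Columns mapping to the same glycan were averaged after glycan names were converted to IUPAC-condensed notation. The data come from 3228 arrays in the Consortium for Functional Glycomics database, limited to those with an available protein sequence. Binding is reported as a within-array Z-score averaged across arrays of one protein sequence and across linkers.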

[2] = target: GlcNAc(b1-3)Gal(b1-4)GlcNAc(b1-3)Gal(b1-4)GlcNAc(b1-3)Gal(b1-4)GlcNAc(b1-3)Gal(b1-4)GlcNAc(b1-2)Man(a1-3)[GlcNAc(b1-3)Gal(b1-4)GlcNAc(b1-3)Gal(b1-4)GlcNAc(b1-3)Gal(b1-4)GlcNAc(b1-3)Gal(b1-4)GlcNAc(b1-2)Man(a1-6)]Man(b1-4)GlcNAc(b1-4)GlcNAc
How it was run: as §1

[3] = target: GlcNAc(b1-3)Gal(b1-4)GlcNAc(b1-3)Gal(b1-4)GlcNAc(b1-3)Gal(b1-4)GlcNAc(b1-3)Gal(b1-4)GlcNAc(b1-2)Man(a1-3)[GlcNAc(b1-3)Gal(b1-4)GlcNAc(b1-3)Gal(b1-4)GlcNAc(b1-3)Gal(b1-4)GlcNAc(b1-3)Gal(b1-4)GlcNAc(b1-2)Man(a1-6)]Man(b1-4)GlcNAc(b1-4)[Fuc(a1-6)]GlcNAc
How it was run: as §1

[4] = target: GlcNAc(b1-3)Gal(b1-4)GlcNAc(b1-3)Gal(b1-4)GlcNAc(b1-3)Gal(b1-4)GlcNAc(b1-3)Gal(b1-4)GlcNAc(b1-2)[GlcNAc(b1-3)Gal(b1-4)GlcNAc(b1-3)Gal(b1-4)GlcNAc(b1-3)Gal(b1-4)GlcNAc(b1-3)Gal(b1-4)GlcNAc(b1-6)]Man(a1-6)[GlcNAc(b1-3)Gal(b1-4)GlcNAc(b1-3)Gal(b1-4)GlcNAc(b1-3)Gal(b1-4)GlcNAc(b1-3)Gal(b1-4)GlcNAc(b1-2)Man(a1-3)]Man(b1-4)GlcNAc(b1-4)[Fuc(a1-6)]GlcNAc
How it was run: as §1

[5] = target: GlcNAc(b1-3)Gal(b1-4)GlcNAc(b1-3)[GlcNAc(b1-3)Gal(b1-4)GlcNAc(b1-3)]GalNAc
How it was run: as §1

[6] = target: GlcNAc(b1-3)Gal(b1-4)GlcNAc(b1-6)[Gal(b1-3)]GalNAc
How it was run: as §1

[7] = target: GlcNAc(b1-4)Gal(b1-4)GlcNAc
How it was run: as §1

[8] = target: GlcNAc(b1-6)Gal(b1-4)GlcNAc
How it was run: as §1

GlcNAc(b1-6)GalNAc = target: GlcNAc(b1-6)GalNAc
How it was run: as §1

[9] = target: Man(a1-2)Man(a1-3)[Man(a1-6)]Man(a1-6)[Man(a1-2)Man(a1-3)]Man(b1-4)GlcNAc(b1-4)GlcNAc
How it was run: as §1

[10] = target: Man(a1-3)[Man(a1-6)]Man(b1-4)GlcNAc(b1-4)GlcNAc
How it was run: as §1

[11] = target: Man(a1-3)[Man(a1-6)]Man(b1-4)GlcNAc(b1-4)[Fuc(a1-6)]GlcNAc
How it was run: as §1

[12] = target: Neu5Ac(a2-3)Gal(b1-3)[Fuc(a1-4)]GlcNAc
How it was run: as §1

[13] = target: Neu5Ac(a2-3)Gal(b1-3)[GlcNAc(b1-6)]GalNAc
How it was run: as §1

[14] = target: Neu5Ac(a2-3)Gal(b1-4)GlcNAc(b1-2)Man(a1-3)[Neu5Ac(a2-3)Gal(b1-4)GlcNAc(b1-2)Man(a1-6)]Man(b1-4)GlcNAc(b1-4)[Fuc(a1-6)]GlcNAc
How it was run: as §1

[15] = target: Neu5Ac(a2-3)Gal(b1-4)GlcNAc(b1-2)[Neu5Ac(a2-3)Gal(b1-4)GlcNAc(b1-4)]Man(a1-3)[GlcNAc(b1-4)][Neu5Ac(a2-3)Gal(b1-4)GlcNAc(b1-4)Man(a1-6)]Man(b1-4)GlcNAc(b1-4)GlcNAc
How it was run: as §1

[16] = target: Neu5Ac(a2-3)Gal(b1-4)GlcNAc(b1-3)Gal(b1-4)GlcNAc
How it was run: as §1

[17] = target: Neu5Ac(a2-3)Gal(b1-4)GlcNAc(b1-3)Gal(b1-4)GlcNAc(b1-2)Man(a1-3)[Neu5Ac(a2-3)Gal(b1-4)GlcNAc(b1-3)Gal(b1-4)GlcNAc(b1-2)Man(a1-6)]Man(b1-4)GlcNAc(b1-4)GlcNAc
How it was run: as §1

[18] = target: Neu5Ac(a2-3)GalNAc(b1-4)GlcNAc
How it was run: as §1

[19] = target: Neu5Ac(a2-6)Gal(b1-4)GlcNAc(b1-2)Man(a1-3)Man(b1-4)GlcNAc(b1-4)GlcNAc
How it was run: as §1

[20] = target: Neu5Ac(a2-6)Gal(b1-4)GlcNAc(b1-2)Man(a1-3)[Neu5Ac(a2-3)Gal(b1-4)GlcNAc(b1-2)Man(a1-6)]Man(b1-4)GlcNAc(b1-4)GlcNAc
How it was run: as §1

[21] = target: Neu5Ac(a2-6)Gal(b1-4)GlcNAc(b1-2)Man(a1-6)[GlcNAc(b1-2)Man(a1-3)]Man(b1-4)GlcNAc(b1-4)GlcNAc
How it was run: as §1

[22] = target: Neu5Ac(a2-8)Neu5Ac(a2-3)Gal(b1-4)Glc
How it was run: as §1

[23] = target: Neu5Gc(a2-3)Gal(b1-3)GlcNAc
How it was run: as §1

[24] = target: Neu5Gc(a2-3)Gal(b1-4)GlcNAc
How it was run: as §1

[25] = target: Neu5Gc(a2-8)Neu5Gc(a2-6)Gal(b1-4)GlcNAc
How it was run: as §1

B1: PpFlo2 (Pichia pastoris) (protein)
chain: MGSSHHHHHHSSGLVPRGSHMDDSGNGDNSDTAYGCDITTNAVDGFDATIYQYNANDLRLIRDPTFMSTGYLGRNVLNKISGVTVPGFNIWNPSSRTATVYGVKNVNYYNMVLELKGYFKADVSGDYKLTLSHIDDSSMLFFGKETAFKCCDAGSIPLNEAPTDYSLFTIKPSNQVNSEVISATQYLEAGKYYPVRIVFVNALERARFDFKLTIPSGAVLDDFQNYIYQFGDLDENSCHE
**Q.** How did the “glycan array binding signal (z-score)” value [1] turn out when B1 was run?
**A.** 7.22

**Q.** And the “glycan array binding signal (z-score)” value [2]?
**A.** 7.34

**Q.** And the “glycan array binding signal (z-score)” value [3]?
**A.** 7.63

**Q.** And the “glycan array binding signal (z-score)” value [4]?
**A.** 4.18

**Q.** And the “glycan array binding signal (z-score)” value [5]?
**A.** 4.33

**Q.** And the “glycan array binding signal (z-score)” value [6]?
**A.** 2.11

**Q.** What about the “glycan array binding signal (z-score)” value [7] of the same binder?
**A.** 0.414

**Q.** What about the “glycan array binding signal (z-score)” value [8] of the same binder?
**A.** 0.578

**Q.** What about the “glycan array binding signal (z-score)” value (GlcNAc(b1-6)GalNAc) of the same binder?
**A.** 0.967

**Q.** What about the “glycan array binding signal (z-score)” value [9] of the same binder?
**A.** -0.276

**Q.** And the “glycan array binding signal (z-score)” value [10]?
**A.** 0.074

**Q.** What about the “glycan array binding signal (z-score)” value [11] of the same binder?
**A.** -0.248

**Q.** What about the “glycan array binding signal (z-score)” value [12] of the same binder?
**A.** -0.304

**Q.** And the “glycan array binding signal (z-score)” value [13]?
**A.** 0.351

**Q.** What about the “glycan array binding signal (z-score)” value [14] of the same binder?
**A.** -0.271

**Q.** What about the “glycan array binding signal (z-score)” value [15] of the same binder?
**A.** -0.271

**Q.** And the “glycan array binding signal (z-score)” value [16]?
**A.** -0.293

**Q.** And the “glycan array binding signal (z-score)” value [17]?
**A.** -0.239

**Q.** What about the “glycan array binding signal (z-score)” value [18] of the same binder?
**A.** -0.302

**Q.** And the “glycan array binding signal (z-score)” value [19]?
**A.** -0.293

**Q.** And the “glycan array binding signal (z-score)” value [20]?
**A.** -0.271

**Q.** What about the “glycan array binding signal (z-score)” value [21] of the same binder?
**A.** 2.77

**Q.** What about the “glycan array binding signal (z-score)” value [22] of the same binder?
**A.** -0.301

**Q.** What about the “glycan array binding signal (z-score)” value [23] of the same binder?
**A.** -0.301

**Q.** What about the “glycan array binding signal (z-score)” value [24] of the same binder?
**A.** -0.299

**Q.** And the “glycan array binding signal (z-score)” value [25]?
**A.** -0.273
